Data from PubChem BioAssay (NCATS).
Results filed as inconclusive are left out. Active and inactive are the calls of the source. Unless noted, the call rests on the fitted dose curve.

How the values were obtained:
[1] = qHTS for Inhibitors of the Functional Ribonucleoprotein Complex (vRNP) of Lassa (LASV) Arenavirus: LASV Primary Screen - GLuc reporter signal (AID 1347082; calls by dose curve; tested in HEK293 reporter line; further: nearly all actives have a fitted effect of over 60% in size)
[2] = qHTS for Inhibitors of the Functional Ribonucleoprotein Complex (vRNP) of Lassa (LASV) Arenavirus: Viability assay - alamar blue signal for LASV Primary Screen (AID 1347083; calls by dose curve; tested in HEK293 reporter line; further: nearly all actives have a fitted effect of over 80% in size)
[3] = qHTS for Inhibitors of the Functional Ribonucleoprotein Complex (vRNP) of Lymphocytic Choriomeningitis Arenaviruses (LCMV): Viability assay - alamar blue signal for LCMV Primary Screen (AID 1347085; calls by dose curve; tested in HEK293 reporter line; further: nearly all actives have a fitted effect of over 80% in size)
[4] = molecular target: Nucleoprotein (Lymphocytic choriomeningitis virus (strain Armstrong)) (UniProt P09992); assay: qHTS for Inhibitors of the Functional Ribonucleoprotein Complex (vRNP) of Lymphocytic Choriomeningitis Arenaviruses (LCMV): LCMV Primary Screen - GLuc reporter signal (AID 1347086); further: nearly all actives have a fitted effect of over 70% in size
Further: series mostly up to about 57 µM.
On the % scale 0 is the no-effect control and ±100 the full control effect.

Nucleoprotein (Lymphocytic choriomeningitis virus (strain Armstrong)), sequence (P09992 whole entry, looked up): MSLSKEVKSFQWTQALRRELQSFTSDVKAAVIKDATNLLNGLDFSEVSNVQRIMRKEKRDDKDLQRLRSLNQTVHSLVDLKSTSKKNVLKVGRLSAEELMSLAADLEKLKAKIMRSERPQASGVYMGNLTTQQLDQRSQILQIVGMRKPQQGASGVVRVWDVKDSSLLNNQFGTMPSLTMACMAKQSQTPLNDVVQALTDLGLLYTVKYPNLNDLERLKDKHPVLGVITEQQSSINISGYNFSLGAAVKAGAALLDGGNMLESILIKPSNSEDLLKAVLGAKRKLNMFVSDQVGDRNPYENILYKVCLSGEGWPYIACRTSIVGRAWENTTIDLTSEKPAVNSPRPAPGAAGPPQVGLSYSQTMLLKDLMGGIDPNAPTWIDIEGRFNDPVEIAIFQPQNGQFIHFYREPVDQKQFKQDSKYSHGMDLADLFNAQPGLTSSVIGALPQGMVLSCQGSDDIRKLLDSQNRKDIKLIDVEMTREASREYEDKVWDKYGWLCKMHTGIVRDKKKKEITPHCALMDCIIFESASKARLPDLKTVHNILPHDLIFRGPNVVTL

CCCCC/C=C\C/C=C\C[C@H](O)/C=C/C=C\CCCC(=O)O
inactive: activity change, negative = inhibition [1] 6.73% [at 0.757 µM] | activity change, negative = reduced viability [2] 15% [at 0.757 µM] | activity change, negative = lower viability [3] 7.12% [at 0.757 µM] | activity change, negative = inhibition [4] 11.5% [at 0.757 µM]

CCCCC/C=C/CC(=O)OC
inactive: Potency [1] | Potency [2] | Potency [3] | Potency [4]

COC(=O)c1cc(O)c(O)c(O)c1
inactive: Potency [1] | Potency [2] | Potency [3] | Potency [4]

C/C(=N/N=C(\C)c1ccccc1O)c1ccccc1O
inactive: Potency [1] | Potency [2] | Potency [3] | Potency [4]

O=C1Nc2ccccc2C(=O)N2CCC[C@@H]12
inactive: Potency [1] | Potency [2] | Potency [3] | Potency [4]

C[C@@H]1C2C[C@@]34COC(=O)C3=CC=C[C@H]4[C@@]13C[C@H](c1ccoc1)O[C@@H]3O2
inactive: Potency [1] | Potency [2] | Potency [3] | Potency [4]

CC(C)=CCC[C@](C)(O[C@@H]1O[C@H](CO[C@@H]2OC[C@H](O[C@@H]3OC[C@@H](O)[C@H](O)[C@H]3O)[C@H](O)[C@H]2O)[C@@H](O)[C@H](O)[C@H]1O)C1CC[C@]2(C)C1[C@H](O)CC1[C@@]3(C)CC[C@H](O)C(C)(C)C3[C@@H](O)C[C@]12C (stereo not given in full)
inactive: Potency [1] | Potency [2] | Potency [3] | Potency [4]

C=C[C@@H]1CN2CC[C@@H]1C[C@H]2[C@H](O)c1ccnc2ccc(OC)cc12
inactive: Potency [1] | Potency [2] | Potency [3] | Potency [4]

O=C(Nc1ccc(Br)cc1)C(c1ccccc1)c1ccccc1
inactive: Potency [1] | Potency [2] | Potency [3] | Potency [4]

CC(=O)O[C@H](COc1c2ccoc2cc2oc(=O)ccc12)C(C)(C)O
inactive: Potency [1] | Potency [2] | Potency [3] | Potency [4]

Clc1cccc(-c2nnnn2Cc2cccnc2)c1Cl
inactive: Potency [1] | Potency [2] | Potency [3] | Potency [4]

C=C(C)C(O)CC/C(C)=C/Cc1c(O)ccc(C(=O)/C=C/c2ccc(O)cc2)c1O (stereo not given)
inactive: Potency [1] | Potency [2] | Potency [3] | Potency [4]

CC[C@H]1OC(=O)[C@H](C)[C@@H](O[C@H]2C[C@@](C)(OC)[C@@H](O)[C@H](C)O2)[C@H](C)[C@@H](O[C@@H]2O[C@@H](C)C[C@H](N(C)C)[C@@H]2O)[C@](C)(O)C[C@@H](C)C(=O)[C@H](C)[C@@H](O)[C@]1(C)O
inactive: Potency [1] | Potency [2] | Potency [3] | Potency [4]

C[C@]12CCC3C(CC[C@H]4C[C@H](O)CC[C@]34C)C1C[C@H](O)[C@@H]2O (stereo not given in full)
inactive: Potency [1] | Potency [2] | Potency [3] | Potency [4]

CCC(=O)Nc1ccccc1
inactive: Potency [1] | Potency [2] | Potency [3] | Potency [4]

COc1cc(C(C)=O)cc(OC)c1O
inactive: Potency [1] | Potency [2] | Potency [3] | Potency [4]

C=C(CC[C@]12OC(C(=O)O)C(O)(C(=O)O)C(C(=O)O)(O1)C(OC(=O)/C=C/[C@@H](C)C[C@@H](C)CC)C2O)[C@@H](OC(C)=O)[C@H](C)Cc1ccccc1 (stereo not given in full)
inactive: Potency [1] | Potency [2] | Potency [3] | Potency [4]

C=CC1CN2CCC1CC2C(O)c1ccnc2ccc(OC)cc12 (stereo not given)
inactive: Potency [1] | Potency [2] | Potency [3] | Potency [4]

COc1ccccc1NC(C)=O
inactive: Potency [1] | Potency [2] | Potency [3] | Potency [4]

COc1n[nH]c2nncnc12
inactive: Potency [1] | Potency [2] | Potency [3] | Potency [4]

CC/C=C\CCOC(C)OCC (stereo not given)
inactive: Potency [1] | Potency [2] | Potency [3] | Potency [4]

CC(C)(O)[C@@H]1CC(=O)[C@]2(C)[C@H](CC[C@@]3(C)[C@H](c4ccoc4)OC(=O)[C@H]4O[C@]432)[C@@]1(C)/C=C\C(=O)O
inactive: Potency [1] | Potency [2] | Potency [3] | Potency [4]

COc1cc(C(=O)OC2CC3CCC2(C)C3(C)C)ccc1OC(C)=O (stereo not given)
inactive: Potency [1] | Potency [2] | Potency [3] | Potency [4]

C=C[C@]1(C)C=C2C(=O)C[C@H]3C(C)(C)CCC[C@]3(C(=O)O)[C@@]2(O)CC1
inactive: Potency [1] | Potency [2] | Potency [3] | Potency [4]

Cc1ncsc1CCO
inactive: Potency [1] | Potency [2] | Potency [3] | Potency [4]

O=C(CCc1ccc(O)cc1)c1c(O)cc(O)cc1O[C@@H]1O[C@H](CO)[C@H](O)[C@H](O)[C@H]1O
inactive: Potency [1] | Potency [2] | Potency [3] | Potency [4]

C/C(=C\C(=O)O)CC(=O)O
inactive: Potency [1] | Potency [2] | Potency [3] | Potency [4]

C[C@@]12CC[C@H]3OC(=O)C=C3C1CC[C@@]13CC(CCC12)[C@](CO)(O[C@H]1O[C@H](CO)[C@@H](O)[C@H](O)[C@H]1O)C3 (stereo not given in full)
inactive: Potency [1] | Potency [2] | Potency [3] | Potency [4]

CCCCCCCC(=O)C(C)C(=O)N(C)[C@H](Cc1ccc(OC)cc1)C(=O)N(C)[C@H](C(N)=O)C(C)C (stereo not given in full)
inactive: Potency [1] | Potency [2] | Potency [3] | Potency [4]

O=C1c2ccccc2C(=O)c2c(O)c(O)cc(O)c21
inactive: Potency [1] | Potency [2] | Potency [3] | Potency [4]
